We go through seven compounds from PubChem BioAssay.

The test system of assay [1] is Plasmodium falciparum Sir2 (PF13_0152, Sir2A). As to the kind of experiment: Plasmodium falciparum Sir2A binding compounds – biochemical, small-molecule microarray, 635 nm fluorescence, primary screen (AID 1098).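 Further: score merges spot fluorescence intensity with its signal-to-noise ratio.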 Conditions: fluorescence 635 nm, higher = more signal.
A short description of assay [2]: probe aDKK1 binding to arrayed compounds – biochemical, biotinylated probe, 635/667 nm fluorescence, primary screen (AID 1099).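 Further: score merges 667nm spot fluorescence with signal to noise across triplicate slides.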 Conditions: small-molecule microarray, higher = more signal.
Assay [3] can be described thus: probe aCHRDL2 binding to arrayed compounds – biochemical, biotinylated probe, 635/667 nm fluorescence, primary screen (AID 1100). Conditions: small-molecule microarray, higher = more signal.
The nature of assay [4]: change in splice reporter luminescence, either direction, cell-based, HEK293, spliceosome inhibition project, primary screen (AID 1101).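 Further: HEK293 cells carrying a splicing-competent luciferase reporter gene; test concentration not given here.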 Conditions: HEK293 splicing luciferase reporter, 24 h, higher = more signal, called active from +8 up or from −8 down. (In a reporter assay the amount or activity of a reporter protein is the signal.)
Assay [5] concerns the target Fibroblast growth factor 10 (Homo sapiens) (UniProt O15520). As to the kind of experiment: compounds binding fibroblast growth factor 10 – biochemical, small-molecule microarray, 635 nm fluorescence, primary screen (AID 1102). Conditions: FGF10 binding, fluorescence 635 nm, higher = more signal.
The test system of assay [6] is glycogen synthase kinase-3 (GSK3A per assay name; protocol says GSK3B). In words: compounds binding glycogen synthase kinase-3 – biochemical, small-molecule microarray, 635 nm fluorescence, GSK3A, primary screen (AID 1103). Further: the record names both GSK3A and GSK3B. Conditions: fluorescence 635 nm, higher = more signal.
The target in assay [7] is Epidermal growth factor receptor (Homo sapiens) (UniProt P00533). In words: compounds binding epidermal growth factor receptor – biochemical, small-molecule microarray, 635 nm fluorescence, primary screen (AID 1104).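 Further: score merges 667 nm emission intensity with spot signal to noise over triplicate slides.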 Conditions: EGFR binding, higher = more signal.
Epidermal growth factor receptor (Homo sapiens), sequence (P00533 whole entry, looked up): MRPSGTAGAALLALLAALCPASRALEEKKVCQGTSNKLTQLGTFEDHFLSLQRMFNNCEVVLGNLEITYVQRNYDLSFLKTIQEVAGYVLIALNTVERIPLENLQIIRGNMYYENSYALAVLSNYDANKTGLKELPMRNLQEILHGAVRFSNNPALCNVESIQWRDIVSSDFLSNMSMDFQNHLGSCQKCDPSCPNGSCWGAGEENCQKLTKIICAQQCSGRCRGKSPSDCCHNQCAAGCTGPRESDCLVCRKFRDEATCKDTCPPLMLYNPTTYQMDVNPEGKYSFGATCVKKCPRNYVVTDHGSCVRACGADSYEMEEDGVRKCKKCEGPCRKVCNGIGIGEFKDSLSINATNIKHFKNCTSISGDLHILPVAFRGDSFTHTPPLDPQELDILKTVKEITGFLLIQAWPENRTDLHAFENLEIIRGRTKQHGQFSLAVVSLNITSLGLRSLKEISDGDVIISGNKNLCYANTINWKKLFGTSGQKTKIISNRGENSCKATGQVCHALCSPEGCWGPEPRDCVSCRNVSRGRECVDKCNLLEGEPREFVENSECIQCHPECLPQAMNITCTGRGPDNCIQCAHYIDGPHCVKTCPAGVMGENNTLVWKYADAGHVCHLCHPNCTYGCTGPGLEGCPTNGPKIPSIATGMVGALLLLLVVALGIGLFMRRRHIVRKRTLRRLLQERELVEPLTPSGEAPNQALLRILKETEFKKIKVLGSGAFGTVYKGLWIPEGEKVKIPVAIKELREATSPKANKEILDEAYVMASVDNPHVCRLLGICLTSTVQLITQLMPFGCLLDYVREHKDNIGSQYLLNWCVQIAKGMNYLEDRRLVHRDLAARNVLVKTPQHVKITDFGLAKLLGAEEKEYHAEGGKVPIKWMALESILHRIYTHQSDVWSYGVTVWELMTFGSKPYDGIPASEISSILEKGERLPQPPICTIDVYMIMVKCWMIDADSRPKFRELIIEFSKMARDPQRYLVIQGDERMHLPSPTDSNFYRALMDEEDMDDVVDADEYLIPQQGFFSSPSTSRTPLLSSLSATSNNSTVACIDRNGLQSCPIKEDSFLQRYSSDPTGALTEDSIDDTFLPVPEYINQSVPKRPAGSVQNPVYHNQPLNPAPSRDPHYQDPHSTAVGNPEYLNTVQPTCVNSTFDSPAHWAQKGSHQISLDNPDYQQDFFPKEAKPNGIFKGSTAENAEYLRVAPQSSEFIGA
Assay [8] has as its target Follistatin-related protein 3 (Homo sapiens) (UniProt O95633). As to the kind of experiment: compounds binding follistatin-related protein 3 – biochemical, small-molecule microarray, 635 nm fluorescence, primary screen (AID 1105).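 Further: score merges emission near 667 nm and signal to noise per printed spot across three slides.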 Conditions: FSTL3 binding, higher = more signal.
The target of assay [9] is Dickkopf-related protein 1 (Homo sapiens) (UniProt O94907). In words: small molecules binding DKK1 protein – biochemical, small-molecule microarray, 635 nm fluorescence scan, primary screen (AID 1106).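 Further: score merges emission near 667 nm with signal to noise over three replicate slides.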 Conditions: higher = more signal.
Dickkopf-related protein 1 (Homo sapiens), sequence (O94907 whole entry, looked up): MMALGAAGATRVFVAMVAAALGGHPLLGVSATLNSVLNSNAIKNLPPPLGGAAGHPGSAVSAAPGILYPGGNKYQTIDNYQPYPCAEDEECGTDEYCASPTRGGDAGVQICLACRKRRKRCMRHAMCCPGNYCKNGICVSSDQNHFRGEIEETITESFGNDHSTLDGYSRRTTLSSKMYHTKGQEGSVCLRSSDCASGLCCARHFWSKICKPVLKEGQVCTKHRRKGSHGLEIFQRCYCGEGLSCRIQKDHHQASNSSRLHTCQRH
Assay [10] relates to Inhibin beta A chain (activin A). In words: small molecules binding activin A – biochemical, small-molecule microarray, 635 nm fluorescence scan, primary screen (AID 1107).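 Further: mouse activin A protein probed at 4.33 µg/mL on printed slides; score merges bound-protein fluorescence near 667 nm with spot signal-to-noise.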 Conditions: INHBA, higher = more signal.
For assay [11], the system named is Human papillomavirus type 1a protein E7 (residues 44-93). In words: small molecules binding HPV E7 44-93 – biochemical, small-molecule microarray, residues 44-93, 635 nm fluorescence, primary screen (AID 1108).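 Further: E7 fragment applied at 1 µg/mL in TBST for 1 h at 4 C; score combines spot fluorescence with its signal to noise ratio.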 Conditions: fluorescence 635 nm, higher = more signal.
Assay [12] can be described thus: hepatitis C replication reporter changes, two-sided – Huh7 cells, luciferase reporter, HCV replication inhibitor project, primary screen (AID 1109).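 Further: huh7 hepatoma cells harbouring a luciferase neomycin HCV replicon reporter; luciferase luminescence as measure of HCV replicon replication; test concentration not given here.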 Conditions: Huh7 HCV replicon luciferase reporter, 48 h; higher = more signal.
The target of assay [13] is Left-right determination factor 2 (Homo sapiens) (UniProt O00292). In words: small molecules binding LEFTY2 protein – biochemical, small-molecule microarray, 635 nm fluorescence scan, primary screen (AID 1110). Conditions: higher = more signal.
Left-right determination factor 2 (Homo sapiens), sequence (O00292 whole entry, looked up): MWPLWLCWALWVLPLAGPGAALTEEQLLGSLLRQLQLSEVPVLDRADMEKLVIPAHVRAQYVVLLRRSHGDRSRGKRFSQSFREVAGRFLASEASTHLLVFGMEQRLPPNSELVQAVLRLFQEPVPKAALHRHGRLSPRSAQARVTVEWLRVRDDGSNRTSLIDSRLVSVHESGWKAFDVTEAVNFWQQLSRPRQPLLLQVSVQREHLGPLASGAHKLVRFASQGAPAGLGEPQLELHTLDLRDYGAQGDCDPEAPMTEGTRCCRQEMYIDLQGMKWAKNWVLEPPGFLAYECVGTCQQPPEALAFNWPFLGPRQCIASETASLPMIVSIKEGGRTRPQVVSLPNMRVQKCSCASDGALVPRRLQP
In assay [14] the target is Calmodulin-1 (Homo sapiens) (UniProt P0DP23). As to the kind of experiment: small molecules binding calmodulin-1 with EGTA – biochemical, small-molecule microarray, Cy5-labelled CALM1, profiling panel (AID 1111).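 Further: labelled calmodulin applied in Tris saline Tween buffer holding calcium plus EGTA and DTT.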 Conditions: Cy5-CALM1 binding fluorescence, higher = more signal.
The target is the same in assay [15]. As to the kind of experiment: small molecules binding Ca-loaded calmodulin-1 – biochemical, small-molecule microarray, Cy5-labelled CALM1, plus calcium, artefact control for SMM control-protein annotation, profiling panel (AID 1112).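 Further: score merges spot fluorescence with signal to noise from triplicate slides.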 Conditions: Cy5-CALM1 binding fluorescence, higher = more signal.
Assay [16] is described as follows: probe aWnt5a binding to arrayed compounds – biochemical, biotinylated probe, 635/667 nm fluorescence, primary screen (AID 1113).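 Further: score merges 667 nm fluorescence intensity with signal-to-noise per printed feature.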 Conditions: small-molecule microarray, higher = more signal.
Assay [17] can be described thus: probe aShh binding to arrayed compounds – biochemical, biotinylated probe, 635/667 nm fluorescence, primary screen (AID 1114).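 Further: probe is biotin-labelled aShh protein from a stem cell growth factor screen; measures binding of labelled protein to compounds printed on the slide; score merges feature fluorescence at 667 nm with signal-to-noise.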 Conditions: small-molecule microarray, higher = more signal.
Assay [18] in a line: probe aNog binding to arrayed compounds – biochemical, biotinylated probe, 635/667 nm fluorescence, primary screen (AID 1115).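 Further: probe is biotinylated aNog protein used at 0.15 µg/mL for 1 h at 4 C; z-score combines 667 nm fluorescence of each spot with its signal to noise.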 Conditions: small-molecule microarray, higher = more signal.
The target of assay [19] is Torsin-1A-interacting protein 1 (Homo sapiens) (UniProt Q5JTV8). As to the kind of experiment: compound microarray binding of lysate hLAP1 – cell lysate, small-molecule microarray, COS7 lysate, 635/667 nm fluorescence, primary screen (AID 1116). Conditions: 635 nm fluorescence, higher = more signal.
Torsin-1A-interacting protein 1 (Homo sapiens), sequence (Q5JTV8 whole entry, looked up): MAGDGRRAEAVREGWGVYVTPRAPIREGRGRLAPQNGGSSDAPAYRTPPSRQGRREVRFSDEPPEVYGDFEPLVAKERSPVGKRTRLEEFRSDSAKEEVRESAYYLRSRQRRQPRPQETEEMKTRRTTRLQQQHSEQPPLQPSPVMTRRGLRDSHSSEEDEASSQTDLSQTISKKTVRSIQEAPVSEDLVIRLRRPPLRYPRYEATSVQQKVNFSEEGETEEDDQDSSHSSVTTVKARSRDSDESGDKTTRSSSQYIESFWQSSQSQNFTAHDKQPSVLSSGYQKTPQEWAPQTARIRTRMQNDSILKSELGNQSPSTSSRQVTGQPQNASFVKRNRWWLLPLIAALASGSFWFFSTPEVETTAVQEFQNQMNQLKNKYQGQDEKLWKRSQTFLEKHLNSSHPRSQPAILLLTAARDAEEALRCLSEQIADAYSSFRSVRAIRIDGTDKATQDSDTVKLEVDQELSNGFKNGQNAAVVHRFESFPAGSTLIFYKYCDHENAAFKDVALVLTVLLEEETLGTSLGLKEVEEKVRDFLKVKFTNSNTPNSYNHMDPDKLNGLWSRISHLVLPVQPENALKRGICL
For assay [20], the target named is Alpha-bungarotoxin (Bungarus multicinctus) (UniProt P60615). As to the kind of experiment: compounds binding labelled alpha-BTX control protein – biochemical, small-molecule microarray, Alexa647 label, 635/667 nm fluorescence, artefact control for SMM control protein annotation, profiling panel (AID 1117). Conditions: alpha-BTX-A647 binding fluorescence, higher = more signal.
Alpha-bungarotoxin (Bungarus multicinctus), sequence (P60615 whole entry, looked up): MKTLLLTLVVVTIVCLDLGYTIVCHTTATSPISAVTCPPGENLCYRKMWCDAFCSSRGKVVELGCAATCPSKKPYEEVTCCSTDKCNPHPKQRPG

Activity calls are given as the source filed them.

Follistatin-related protein 3 (Homo sapiens), sequence (O95633 whole entry, looked up): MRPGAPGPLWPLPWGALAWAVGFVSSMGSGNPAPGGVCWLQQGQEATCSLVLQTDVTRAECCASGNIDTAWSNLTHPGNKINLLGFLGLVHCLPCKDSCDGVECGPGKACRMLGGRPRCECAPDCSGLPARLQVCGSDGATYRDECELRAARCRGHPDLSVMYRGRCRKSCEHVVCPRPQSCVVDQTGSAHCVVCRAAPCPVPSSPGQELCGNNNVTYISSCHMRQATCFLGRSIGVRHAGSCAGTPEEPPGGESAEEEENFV
Fibroblast growth factor 10 (Homo sapiens), sequence (O15520 whole entry, looked up): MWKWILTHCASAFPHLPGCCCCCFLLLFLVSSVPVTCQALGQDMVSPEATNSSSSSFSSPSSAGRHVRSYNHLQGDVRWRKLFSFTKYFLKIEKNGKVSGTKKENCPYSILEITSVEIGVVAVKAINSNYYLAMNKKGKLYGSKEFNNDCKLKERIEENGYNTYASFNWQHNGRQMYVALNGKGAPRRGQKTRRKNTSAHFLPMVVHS

On to `CC[C@H]1C2=C3C(CC[C@H]4C(OCc5ccc(F)cc5C(F)(F)F)OC[C@](C)([C@@H]34)N(C(=O)OC(C)(C)C)C2)C(COC(C)=O)C1COC(C)=O` (stereo not given in full), for which the composite z-score is 0.386 in [1]; 0.62 in [2]; 0.971 in assay [3]; 0.402 in [5]; 0.665 in assay [6]; -0.379 in assay [7]. For the same compound, the composite z-score in assay [8] is 0.418; in assay [9] it was -0.583; in [10], 0.691; in assay [11], 1.35; in [13] it was -0.747; in assay [14] it was 1.97. In addition, the composite z-score in assay [15] was 1.15; in assay [16], 0.24; in [17] it was 1.15; in [18] it was -0.313; in assay [19], 0.0366; in [20], 0.729. Besides, the results for the z-score in [4] and in assay [12] were -0.695 (inactive) and -0.567, respectively.
Regarding `CC(C)C(=C=CC[C@H](O)c1cccc(OCCO)c1)C[C@H](O)c1ccccn1`, the composite z-score was 0.406 in assay [1]; -0.326 in assay [2]; -0.253 in assay [3]; 0.722 in assay [5]; 0.476 in assay [6]; -0.387 in [7]. Besides, the composite z-score in [8] was 0.339; in assay [9] it was -0.15; in [10], 0.409; in assay [11], 0.106; in [13], -0.256; in assay [14], -0.356. In addition, the composite z-score in assay [15] was -0.78; in assay [16] it was -0.096; in assay [17] it was -0.289; in assay [18], -0.147; in [19], -0.334; in assay [20], -0.579. For the same compound, the z-score was -0.779 (inactive) in assay [4] and -0.423 in [12].
`CC(C)Cc1ccc(CN2CC[C@@H](NC(=O)c3ccccc3)C2)cc1`: the composite z-score was 0.934 in assay [1]; -0.357 in assay [2]; 0.0383 in [3]; -0.75 in assay [5]; -1.11 in [6]; -0.381 in [7]. For the same compound, the composite z-score is -0.647 in assay [8]; -0.0332 in assay [9]; 0.631 in assay [10]; -0.979 in assay [11]; 0.0756 in [13]; -0.816 in assay [14]. Further, the composite z-score in assay [15] was -0.524; in assay [16] it was -0.159; in assay [17] it was -0.345; in assay [18], -0.367; in assay [19], 0.367; in [20] it was 1.01. The z-score in [4] is 1.03 (inactive); in assay [12], -4.02.
With `COC(=O)[C@@]1(Cc2ccccc2)[C@H]2c3cc(C(=O)N(C)C)n(Cc4ccc(Cl)c(C(F)(F)F)c4)c3C[C@H]2CN1C(=O)c1ccccc1`, the composite z-score came out at 0.685 in assay [1]; 0.841 in assay [2]; 1.02 in assay [3]; 1.37 in assay [5]; 1.31 in assay [6]; 0.603 in assay [7]. The composite z-score in assay [8] was determined as 1.45; in [9] it was 0.283; in assay [10] it was 1.29; in [11] it was 1.37; in [13], 0.533; in assay [14] it was 1.49. The composite z-score in assay [15] was 1.06; in assay [16] it was 0.315; in assay [17], 1.24; in [18], 1.91; in [19], 0.636; in [20], 0.995. Besides, the z-score in [4] is -1.45 (inactive); in [12], -2.61.
Turning to `COC(=O)c1c2oc(c1C(=O)OC)C(=O)N[C@H](Cc1ccccc1)Cn1cc(nn1)C1(CCCCC1)NC(=O)N[C@H](CO)CC2`, the composite z-score was 0.569 in assay [1]; -0.177 in assay [2]; -0.279 in assay [3]; 0.495 in assay [5]; -0.528 in [6]; -0.857 in assay [7]. Further, the composite z-score in assay [8] is -0.409; in assay [9] it was -0.2; in assay [10], 0.116; in assay [11] it was -1.21; in assay [13], -0.161; in assay [14], -0.311. Further, the composite z-score was -0.0933 in [15]; -0.105 in [16]; 0.0639 in assay [17]; 0.0119 in assay [18]; 0.459 in assay [19]; 2.39 in [20]. In addition, the z-score in assay [4] is -0.168 (inactive); in [12] it was 0.0733.
As to `[N-]=[N+]=NCc1ccccc1C[C@@]1(C(=O)NCCN2CCOCC2)N=C(c2ccc(OCCCO)cc2)O[C@@H]1c1ccccc1`, the composite z-score in assay [1] is 0.365; in assay [2] it was 0.809; in assay [3], 0.996; in assay [5], 0.486; in [6] it was -0.0659; in [7], -0.883. In addition, the composite z-score in assay [8] is -0.192; in assay [9] it was -0.342; in [10] it was 0.293; in [11], 1.39; in [13], -0.58; in assay [14], 1.26. Moreover, the composite z-score in assay [15] was 0.683; in assay [16] it was 0.0391; in assay [17], 0.358; in assay [18] it was 0.35; in assay [19], 1.06; in [20], 1.19. For the same compound, the z-score in assay [4] was 0.995 (inactive); in [12] it was -2.6.
`C=C(C(=O)CC[C@@H](OC(=O)c1ccccc1-c1ccccc1C(=O)O)c1cccc(OCCO)c1)C(C)C`: the composite z-score was 0.679 in [1]; -0.318 in assay [2]; -0.393 in [3]; 1.56 in [5]; 0.133 in assay [6]; -0.143 in assay [7]. The composite z-score in [8] is 0.441; in [9], 0.907; in assay [10], 1.06; in assay [11], -0.635; in assay [13] it was 0.706; in [14] it was -0.367. For the same compound, the composite z-score in assay [15] was -0.692; in assay [16] it was -0.129; in assay [17], -0.0396; in assay [18], -0.248; in assay [19], 3.26; in assay [20] it was -0.11. Besides, the results for the z-score in assay [4] and in assay [12] were 0.436 (inactive) and -3.06, respectively.
